Screening data from PubChem BioAssay.
Shiga toxin inh = A qHTS for Small Molecule Inhibitors of Shiga Toxin | 290,000 compounds, 9.2% hits | Vero cells, Shiga toxin protein synthesis inhibition reporter | inhibition, % at 38.7 µM; in the data active = inhibition mostly above about 28%, no sharp cut-off; inactive = mostly below about 43%
Cycloheximide cs = Cycloheximide Counterscreen for Small Molecule Inhibitors of Shiga Toxin | cell reporter, cycloheximide protein synthesis inhibition counterscreen | max response, % | 300,000 compounds, 12% hits | AID 2314, 2010; in the data active = max response mostly above about 13%, no sharp cut-off; inactive = mostly below about 14%; note: read at 38.3 µM for the half of the compounds with a filed dose
Giardia FBPA inh = qHTS Assay for Inhibitors of Fructose-1,6-bisphosphate Aldolase from Giardia Lamblia. A8B2U2. purified Giardia FBPA. Potency, µM (titrated, usually from 59.6 µM), most hits filed as inhibitors. 290,000 compounds, 0.71% hits. AID 2451, 2010; note: nearly all actives have a fitted effect of over 55% in size
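40 nM FBPA preincubated 10 min at RT with compound (up to 57.5 uM final), then substrate plus GAPDH/TPI/NAD/arsenate coupling and diaphorase/resazurin added. Fluorescence read after 20 min at RT, 525/598 nm.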
NS1 function inh = qHTS Assay for Inhibitors of Influenza NS1 Protein Function; Potency, µM (series often up to 46.1 µM); 270,000 compounds, 0.4% hits; AID 2326, 2010; calls by dose curve; note: actives are rising curves; nearly all actives have a fitted effect of over 50% in size
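Growth recovery, yeast-based: influenza A NS1 expressed in S. cerevisiae causes slow growth, and suppressors are detected by OD600. The parent strain without NS1 is used as positive control.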
LmPK inh = qHTS Assay for Inhibitors of Leishmania Mexicana Pyruvate Kinase (LmPK); Potency, µM (top dose mostly 57.5 µM), actives largely listed as inhibitors; Q27686; 290,000 compounds, 0.37% hits; purified LmPK, Kinase-Glo ATP luminescence, 1 h; AID 1721, 2009
Target sequence (Q27686 whole entry, looked up): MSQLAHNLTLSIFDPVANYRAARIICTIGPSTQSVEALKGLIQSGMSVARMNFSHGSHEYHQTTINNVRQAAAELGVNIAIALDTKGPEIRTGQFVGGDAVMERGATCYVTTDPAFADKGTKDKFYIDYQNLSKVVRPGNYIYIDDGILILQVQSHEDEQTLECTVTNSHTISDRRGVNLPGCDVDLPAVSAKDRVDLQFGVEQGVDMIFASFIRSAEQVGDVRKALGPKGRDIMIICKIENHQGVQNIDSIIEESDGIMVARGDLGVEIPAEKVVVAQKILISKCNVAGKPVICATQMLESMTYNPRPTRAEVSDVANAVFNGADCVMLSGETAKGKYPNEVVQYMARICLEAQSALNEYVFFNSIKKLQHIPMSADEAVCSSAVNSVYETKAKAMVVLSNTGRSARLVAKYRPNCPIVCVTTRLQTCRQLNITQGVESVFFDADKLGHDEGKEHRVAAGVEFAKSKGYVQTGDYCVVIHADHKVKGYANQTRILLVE
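qHTS format; LmPK 0.1 nM; substrates PEP 0.5 mM and ADP 0.1 mM. One-hour room-temperature incubation, then coupled luciferase luminescence; 0.5 nM enzyme wells mark activation.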
A number is an active result; . = inactive; ? = inconclusive; / = not tested or not shown; [ ] = remark or other dose. The list is not random: actives were taken first. Their share in the collection is about 14%. Unless noted, calls come from the whole dose curve; as a rule, active = well fitted curve in the direction sought with a large enough effect; inconclusive = small, poorly fitted or top-dose-only effect, or another doubt; inactive = no such curve, though single readings can be large; an effect the other way counts as inactive or inconclusive.

SMILES	Shiga toxin inh	Cycloheximide cs	Giardia FBPA inh	NS1 function inh	LmPK inh
Cc1ccc(C(=O)OCC(=O)N2CCCC2)cc1	47	43	/	.	.
CNc1nc(-c2ccc3c(c2)CCN3C(=O)c2ccccc2C)cs1	64	34	.	.	.
CC(C)CN(C(=O)COC(=O)CCCc1c[nH]c2ccccc12)c1c(N)n(Cc2ccccc2)c(=O)[nH]c1=O	.	.	/	.	.
CC1=CC(=O)C2=C(C)C[C@@H]3OC(=O)[C@@H](C)[C@H]3C=C12	/	/	.	/	/
CCOC(=O)Cc1nnc(NC(=O)CSc2nc3ccccc3[nH]2)s1	.	.	.	.	.
Cn1c(Sc2ccc(-c3cccnc3)n2C)ccc1-c1cccnc1	/	/	/	.	/
CC(=O)OCC[C@H](NS(=O)(=O)OCC(Cl)(Cl)Cl)c1ccccc1	.	.	.	.	.
COC(=O)CC1COc2ccccc2N1S(=O)(=O)c1ccc(Br)cc1 (stereo unspecified)	.	.	.	.	.
Cc1cc(OCc2cc(C(=O)N3CCCCCC3)no2)cc(C)c1Cl	128.0	61.4	/	.	.
Cc1csc(C(C)N(C)C(=O)CCc2nnc(CCc3ccccc3)o2)n1 (stereo unspecified)	.	.	.	.	.
COc1cc2oc(-c3ccccc3)cc(=O)c2cc1O	/	/	.	/	/
COc1ccc(/C=C(/NC(=O)c2ccccc2)C(=O)NCc2ccco2)cc1	.	.	/	.	.
C=CCNC(=O)C1CCN(c2nc(C)cc(-c3ccccc3)n2)CC1	131.6	35.6	.	.	.
CCCCOc1ccc(-c2nc(SCC(N)=O)n[nH]2)cc1	.	34	.	.	.
CCC(=O)Oc1oc(-c2ccccc2)nc1C=Nc1ccc(C)cc1	.	.	.	.	.
O=C(NCC1CCCO1)C(c1ccncc1)N(Cc1cccs1)C(=O)CN1C(=O)c2ccccc2S1(=O)=O (stereo unspecified)	.	11	.	.	.
O=C(CSc1nnc(-c2ccccc2)o1)NCC1CCCCC1	.	.	.[12.9 µM]	.	.
C=CCN(CC=C)Cc1c(C)[nH]c2ccc(C(=O)OCC)cc2c1=O	.	.	.	.	.
CCOC(=O)CNC(=O)c1ccc(OCC(F)(F)F)cc1	82.2	27.6	.	/	.
O=C(O)c1cccc(-c2ccc(/C=c3/sc4nc5ccccc5n4c3=O)o2)c1	70	44	.	.	.
NC(=S)N/N=C/C=C/c1ccccc1	.	.	.	.	.
Cc1ccc(C(=O)Nc2ccc(N3CCCC3)cc2)cc1	69	26	.	/	.
O=C(NCc1cccnc1)c1ccc(NC(=O)c2ccc(Br)cc2)cc1	.	.	.	.	.
CCn1cnc2cc(NCc3ccccc3Cl)ccc21	67	36	.	.	.
COc1ccc(-c2ccc(/C=N/NC(=O)Cc3nnc(N)s3)o2)cc1Cl	.	.	.	.	.
SMILES	Shiga toxin inh	Cycloheximide cs	Giardia FBPA inh	NS1 function inh	LmPK inh
COc1ccc(-c2cn3nc4c(nc3n2)CCCC4)cc1	48.1	26.3	.	.	15.8µM
Cc1cc(NC(=O)Nc2ccc(C)c(C)c2)no1	96.6	42.5	.	.	.
CCNC(=S)N1CCCC(c2nc3ccc(C)cc3[nH]2)C1 (stereo unspecified)	.	.	.	.	.
COc1cccc(NC(=S)NCCc2ccccn2)c1	39	27	.	.	.
CCC/C=C(\CCC)C(NC(=O)c1ccccc1)c1ccccc1 (stereo unspecified)	/	/	.	/	/
CC(=O)N/C(=C/c1ccc2c(c1)OCO2)C(=O)O	.	.	.	.	.
CCCN1C(=O)c2ccc(C(=O)Nc3nccs3)cc2C1=O	64.8	10.7	.	.	.
CCN(CC)c1ccc(/C=C(/C#N)C(=O)NC(C)C)o1	60	26	.	.	.
Cc1cnc(C(=O)Nc2ccc(N3CCOCC3)cc2)cn1	66	22	.	?	.
Cc1c(NS(=O)(=O)c2ccc(NC(=O)CCC(=O)O)cc2)c(=O)n(-c2ccccc2)n1C	.	.	.	.	.
S=C(Nc1ccccc1)N1CCN(C(=S)c2ccccc2)CC1	71	44	.	.	.
COc1ccc(CC(=O)N2CCc3cc(OC)c(OC)cc3C2)cc1	.	.	.	.	.
C=CCC1CCCC(=O)N2CCCC12 (stereo unspecified)	.	.	.	/	/
O=C(Cc1cn2ccsc2n1)OCc1ccccc1	62.5	26.7	.	.	.
